Records with an inconclusive call do not appear. Activity calls are given as the source filed them. Unless noted, calls follow the shape of the dose curve; as a rule, active = well fitted curve in the direction sought with a large enough effect; inconclusive = small, poorly fitted or top-dose-only effect, or another doubt; inactive = no such curve, though single readings can be large; an effect the other way counts as inactive or inconclusive. Where a SMILES comes first, the peptide text is derived from it. [ ]: non-standard residue; d: D form. The star is where a group is joined. Benzoyl(4-tBu) = CC(C)(C)c1ccc(C(=O)*)cc1; Lys(Et2) = CCN(CC)CCCC[C@H](N)C(=O)O
Columns and labels:
[1] = qHTS to identify inhibitors of the type 1 interferon - major histocompatibility complex class I in skeletal muscle: primary screen against the NCATS Mechanism Interrogation Plate v5.0 (MIPE) Libary (AID 1347411); conditions: iHSKM cells + IFN-b, HiBiT-tagged MHC-I luminescence, 24 h; series mostly up to 45.8 µM; also: nearly all actives have a fitted effect of over 65% in size;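 as to activity change, negative = inhibition: plate controls were vehicle for no effect and reference inhibitor for full effect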
Outline: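 Cells were genome-edited human myoblasts carrying a HiBit tag on endogenous HLA-B. They were treated with IFN-beta (4.0 ng/ml) and titrated compounds (top 46 uM) for 24 hrs before lytic HiBiT detection.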

[2] = Primary qHTS for inhibitors of nuclear receptor binding SET domain protein 2 (NSD2) in an isogenic RCH-ACV NSD2 p.E1099K mutant (9B) (AID 1645876); conditions: RCH-ACV NSD2 E1099K (9B) viability, CellTiter-Glo, 72 h; series mostly up to 44.9 µM; also: nearly all actives have a fitted effect of over 70% in size
[3] = Primary qHTS for inhibitors of nuclear receptor binding SET domain protein 2 (NSD2) in an RCH-ACV wild type WT cells (2C) (AID 1645877); conditions: RCH-ACV (leukaemia line) NSD2 WT (2C) viability, CellTiter-Glo, 72 h; series mostly up to 44.9 µM; also: nearly all actives have a fitted effect of over 70% in size
[4] = target: Glutathione peroxidase 1 (Homo sapiens) (UniProt P07203); assay: Primary qHTS Assay for Inhibitors of Recombinant Selenoprotein Glutathione Peroxidase 1 (GPX1) (AID 1845191); conditions: recombinant GPX1, GR-coupled NADPH fluorescence, 15 min; series mostly up to 48.8 µM; also: nearly all actives have a fitted effect of over 65% in size
Outline: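 Recombinant GPX1 (10 nM final) was preincubated with compound for 30 min at room temperature, then reacted with 1 mM GSH, 0.5 mM CHP, 0.5 mM NADPH and 100 nM glutathione reductase; NADPH fluorescence (340/450 nm) was read at 0 and 15 min.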

[5] = target: Phospholipid hydroperoxide glutathione peroxidase GPX4 (Homo sapiens) (UniProt P36969); assay: Primary qHTS Assay for Inhibitors of Recombinant Selenoprotein Glutathione Peroxidase 4 (GPX4) (AID 1845192); conditions: recombinant GPX4, GR-coupled NADPH fluorescence, 15 min; series mostly up to 50 µM; also: nearly all actives have a fitted effect of over 65% in size; as to activity change, negative = inhibition: % is scaled to controls: 0 for no effect and ±100 for the full control effect
Outline: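 GR-coupled readout: 100 nM GR, 1 mM GSH, 0.5 mM NADPH; NADPH fluorescence (ex 340/em 450 nm) read at t=0 and after 15 min RT. GPX4 200 nM, preincubated 30 min with compound; substrate 0.5 mM CHP.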

[6] = qHTS drug screen for cell cycle checkpoint inhibitors in PARPi-resistant BRCA-mutant ovarian cancer cell lines. (AID 1963452; calls by dose curve); conditions: PEO1/OlaR viability, CellTiter-Glo luminescence, 96 h; for Z-AUC: stronger effect = lower value
Outline: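 PEO1, PEO4 and PEO1/OlaR ovarian cancer cells, 600 per well, exposed 96 h at 37C to a dilution series. Viability read by CellTiter-Glo luminescence, normalized to DMSO and empty wells; activity summarized as Z-AUC.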

[7] = measured here: PEO1 parental Z-AUC
Potency is read from the fitted curve at half-maximal effect.

Phospholipid hydroperoxide glutathione peroxidase GPX4 (Homo sapiens), sequence (P36969 whole entry, looked up): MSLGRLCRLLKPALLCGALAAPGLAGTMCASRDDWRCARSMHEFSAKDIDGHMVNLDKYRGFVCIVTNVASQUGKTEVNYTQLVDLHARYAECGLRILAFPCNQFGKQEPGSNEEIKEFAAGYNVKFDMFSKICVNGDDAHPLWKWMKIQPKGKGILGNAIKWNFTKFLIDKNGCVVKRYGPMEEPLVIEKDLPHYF
Glutathione peroxidase 1 (Homo sapiens), sequence (P07203 whole entry, looked up): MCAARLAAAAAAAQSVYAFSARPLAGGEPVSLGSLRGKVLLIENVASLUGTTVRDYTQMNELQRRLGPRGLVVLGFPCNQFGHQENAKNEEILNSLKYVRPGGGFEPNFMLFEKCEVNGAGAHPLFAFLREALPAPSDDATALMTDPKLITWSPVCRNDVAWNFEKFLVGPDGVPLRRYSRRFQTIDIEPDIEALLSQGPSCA

Row | Compound | Potency [1] | Potency [2] | Potency [3] | Potency [4] | Potency [5] | Potency [6] | Z-AUC [6, 7] | Z-AUC ([6]; measured here: PEO4 Z-AUC) | Z-AUC [6] | activity change, negative = inhibition [1] | outcome [4] | outcome [5]
1 | COc1cc([C@@H]2c3cc4c(cc3[C@@H](O[C@@H]3O[C@@H]5CO[C@@H](c6cccs6)O[C@H]5[C@H](O)[C@H]3O)[C@H]3COC(=O)[C@H]23)OCO4)cc(OC)c1O | inactive | 0.0332 µM (active) | 0.0235 µM (active) | inactive | inactive | 0.0871 µM (active) | -1.88 | -2.18 |  |  |  | 
2 | C=CC(=O)N1CCC(C2CCNc3c(C(N)=O)c(-c4ccc(Oc5ccccc5)cc4)nn32)CC1 (centres undefined) | inactive | 14.8 µM (active) | 6.61 µM (active) | inactive | inactive |  | -0.23 | -0.000619 | -0.181 (inactive) |  |  | 
3 | COC(=O)[C@H]1[C@@H](O)[C@@]2(O)c3c(OC)cc(O[C@@H]4O[C@@H]([C@@H](O)CO)CO[C@H]4OC)cc3O[C@@]2(c2ccc(OC)cc2)[C@@H]1c1ccccc1 | inactive | 4.68 µM (active) | 2.95 µM (active) | inactive | inactive |  | 0.913 | 0.648 | 1.19 (inactive) |  |  | 
4 | Nc1nccc2c1ncn2[C@@H]1C=C(CO)[C@@H](O)[C@H]1O | inactive | 0.209 µM (active) | 0.148 µM (active) | inactive | inactive |  | -0.938 | -1.07 | -0.397 (inactive) |  |  | 
5 | CC1(N)CCN(c2cccnc2NC(=O)c2nc(-c3ncccc3C(F)(F)F)cnc2N)CC1 | inactive | 16.6 µM (active) | 20.9 µM (active) | inactive | inactive |  | -0.000608 | 0.765 | 0.421 (inactive) |  |  | 
6 | COc1ccc(CNC(=O)c2cc(-c3cncc(Cl)c3)cnc2-c2ccccn2)nc1OC | inactive | inactive | inactive | inactive | inactive |  | 0.872 | 1.32 | 0.765 (inactive) |  |  | 
7 | CC(C)[C@H]1C(=O)N[C@@H](CCCN=C(N)N)C(=O)NCC(=O)N[C@@H](CC(=O)O)C(=O)N[C@H](Cc2ccccc2)C(=O)N1C | inactive | inactive | inactive | inactive | inactive |  | -1.22 | -0.795 | -1.37 (inactive) |  |  | 
8 | O=S(=O)(Nc1ccc(-c2cccnc2)c2cccnc12)c1cccc(C(F)(F)F)c1 | 8.29 µM (active) | 7.42 µM (active) | 7.42 µM (active) | inactive | inactive |  | 0.0874 | 0.396 | 0.456 (inactive) |  |  | 
9 | Cc1nc(NC(=O)N2CCC[C@H]2C(N)=O)sc1-c1csc(C(C)(C)C)n1 | inactive | 5.25 µM (active) | 4.68 µM (active) | inactive | inactive |  | 0.231 | 0.403 | 0.111 (inactive) |  |  | 
10 | COc1nc(N)nc2c1ncn2C1OC(CO)C(O)C1O (centres undefined) | inactive | 5.25 µM (active) | 4.68 µM (active) | inactive | inactive |  | -0.445 | -0.286 | -0.613 (inactive) |  |  | 
11 | CC1(N)CCN(c2cnc(-c3cccc(Cl)c3Cl)c(N)n2)CC1 | inactive | inactive | inactive | inactive | inactive |  | -0.626 | -0.55 | -0.468 (inactive) |  |  | 
12 | CNCCn1c(=O)c2cc(OC)c(OC)cc2c2cnc3cc4c(cc3c21)OCO4 |  | 0.0096 µM (active) | 0.006 µM (active) |  |  | 0.0071 µM (active) | -3.24 | -2.15 |  | -8.45% [at 8.44 µM] (inactive) | inactive [at 9.52 µM] | inactive [at 9.73 µM]
13 | O=C(NCc1ccccc1)[C@H](Cc1ccccc1)NC(=O)[C@H]1O[C@@H]1C(=O)NCCc1ccc(O)cc1 | inactive | 23.5 µM (active) | 18.6 µM (active) | inactive | inactive |  | 0.636 | 0.423 | 1.49 (inactive) |  |  | 
14 | COc1ccc(C(=O)N2CCN(C(=O)/C=C/c3ccc(Br)cc3)CC2)cc1 | inactive | inactive | inactive | inactive | inactive |  | 1.01 | 1.05 | 1.19 (inactive) |  |  | 
15 | CC(C)C[C@@H]1NC(=O)[C@@H](C(C)C)NC(=O)[C@@H]2CCCN2C(=O)[C@@H](CC(=O)O)NC(=O)[C@@H](Cc2c[nH]c3ccccc23)NC1=O (cyclo(L[dW][dD]P[dV])) | inactive | inactive | inactive | inactive | inactive |  | 0.0618 | -0.23 | -0.319 (inactive) |  |  | 
16 | COC(=O)/C=C/C(=O)OC | inactive | inactive | inactive | inactive | inactive |  | 0.852 | 0.675 | -0.0504 (inactive) |  |  | 
17 | CCN(CC)CCCC[C@H](NC(=O)[C@H](CC(C)C)NC(=O)[C@H](C)NC(=O)[C@H](Cc1ccccc1)NC(=O)c1ccc(C(C)(C)C)cc1)C(=O)N[C@@H](CO)C(=O)OC ({Benzoyl(4-tBu)}-FAL[Lys(Et2)]S-OMe) | inactive | inactive | inactive | inactive | inactive |  | 0.227 | -0.0734 | -0.334 (inactive) |  |  | 
18 | O=C(O)CC(C(=O)O)n1c(O)c(C2=c3cc(Br)ccc3=NC2=O)sc1=S (centres undefined) | inactive | inactive | inactive | 5.15 µM (active) | 10.1 µM (active) |  | 0.91 | 1.08 | 1.23 (inactive) |  |  | 

From PubChem BioAssay (NCATS)
